Results as given in PubChem BioAssay (NCATS).
Inconclusive results are not listed. Where a call stands in place of a potency, no number is given. Activity calls are given as the source filed them. Calls come from the whole dose curve; as a rule, active = well fitted curve in the direction sought with a large enough effect; inconclusive = small, poorly fitted or top-dose-only effect, or another doubt; inactive = no such curve, though single readings can be large; an effect the other way counts as inactive or inconclusive.

Tests used:
[1] = biological target: Protein phosphatase 1D (Homo sapiens) (UniProt O15297); test: RapidFire Mass Spectrometry qHTS Assay for Modulators of WT P53-Induced Phosphatase 1 (WIP1) (AID 1347424); conditions: WIP1 dephosphorylation of phosphopeptide, RapidFire MS; series mostly up to 63 µM;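 note: amount of dephosphorylated VEPPL-S-QETFS peptide product formed by WIP1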; note: potency is the fitted concentration of half-maximal effect
Method in brief: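 10 nM WIP1 + cpd, 1 h RT; + 2 uM VEPPL-pS-QETFS, 5 min RT; stop 0.5% formic acid; labelled product standard 1 uM; RapidFire MS. Buffer 50 mM Tris pH 7.5, 30 mM MgCl2, 1 mM TCEP.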

[2] = biological target: Protein phosphatase 1D (Homo sapiens) (UniProt O15297); test: Rhodamine-PBP qHTS Assay for Modulators of WT P53-Induced Phosphatase 1 (WIP1) (AID 1347425); conditions: recombinant WIP1, Rhodamine-PBP phosphate fluorescence, real-time; series mostly up to 57.5 µM
Method in brief: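 WIP1 (5 nM final) was preincubated with compound for 1 hour at room temperature. It then dephosphorylated 10 uM VEPPL-pS-QETFS peptide in Tris-HCl pH 7.5 with 30 mM MgCl2. Released Pi was detected by 10 uM Rh-PBP fluorescence (ex 525/em 598 nm) read at 1-min intervals for 11 min, as delta f1 - f0.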

[3] = Primary qHTS for inhibitors of La Crosse Virus (LACV) - induced cell death in SH-SY5Y cells (AID 1508616); conditions: SH-SY5Y LACV cytopathicity rescue, ATP luminescence, 6 d; series mostly up to 4.29 µM;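 note: top concentration of the series differs between compounds; higher means more rescue of cells from virus-induced death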
Method in brief: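 Protection against LACV-induced cell death is scored in SH-SY5Y cells exposed to compounds and virus (0.01 MOI) for 6 days. Data normalized to virus-infected DMSO wells and virus-free DMSO wells.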

[4] = Validation qHTS assay for inhibitors of Activation Induced Cytidine Deaminase (AID): UDG Counterscreen signal (AID 1347427); conditions: biochemical UDG counterscreen, fluorescence signal; series mostly up to 115 µM
Method in brief: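 Counterscreen read of UDG activity (2 U/mL, 4/3x) in the FRET deamination format with AID (1 uM, 4/3x), DJC20/DJC23 substrates (250 nM, 4x), 4 h at room temperature. NaOH stop, fluorescence at 560 ex/665 em.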

[5] = biological target: Single-stranded DNA cytosine deaminase (Homo sapiens) (UniProt Q9GZX7); test: Validation qHTS assay for inhibitors of Activation Induced Cytidine Deaminase (AID): AID signal (AID 1347429); conditions: Recombinant AID, FRET ssDNA deamination with UDG, fluorescence; series mostly up to 115 µM
Method in brief: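 Fluorescence at 540 nm excitation and 590 nm emission reports ssDNA cytosine deamination by AID, with UDG in the same well. Compound-treated reactions ran 4 hr at room temperature with DJC20/DJC23 substrate, followed by 30 min NaOH treatment.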

[6] = biological target: Calcium and integrin-binding protein 1 (Homo sapiens) (UniProt Q99828); test: Validation qHTS for Identification of Calcium Integrin Binding protein 1 (CIB1) Competitor (AID 1508618); conditions: CIB1-GST / FITC-alphaIIb peptide fluorescence polarization; series mostly up to 114 µM
Method in brief: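 Fluorescence polarization with 1 uM CIB1-GST and 100 nM FITC-alphaIIb peptide in HEPES pH 7.4, NaCl, 5 mM CaCl2, Tween20. Compounds at up to 114 uM final, preincubated with protein 15 min; read after 15 min more at RT.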

[7] = biological target: Calcium and integrin-binding protein 1 (Homo sapiens) (UniProt Q99828); test: Primary qHTS for Identification of Calcium Integrin Binding Protein 1 (CIB1) Competitor (AID 1508620); conditions: CIB1-GST / FITC-alphaIIb peptide fluorescence polarization; series mostly up to 114 µM;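 note: GST tagged CIB1 binding a fluorescein labelled alphaIIb integrin peptide tracer; top concentration of the series differs between compounds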
Method in brief: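 CIB1-GST (1 uM final) and compound incubated 15 min at room temperature before adding FITC-alphaIIb peptide tracer (100 nM final). Competition for binding read by fluorescence polarization (ex 480, em 540) after another 15 min at room temperature.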

Chain of Protein phosphatase 1D (Homo sapiens) (O15297 whole entry, looked up): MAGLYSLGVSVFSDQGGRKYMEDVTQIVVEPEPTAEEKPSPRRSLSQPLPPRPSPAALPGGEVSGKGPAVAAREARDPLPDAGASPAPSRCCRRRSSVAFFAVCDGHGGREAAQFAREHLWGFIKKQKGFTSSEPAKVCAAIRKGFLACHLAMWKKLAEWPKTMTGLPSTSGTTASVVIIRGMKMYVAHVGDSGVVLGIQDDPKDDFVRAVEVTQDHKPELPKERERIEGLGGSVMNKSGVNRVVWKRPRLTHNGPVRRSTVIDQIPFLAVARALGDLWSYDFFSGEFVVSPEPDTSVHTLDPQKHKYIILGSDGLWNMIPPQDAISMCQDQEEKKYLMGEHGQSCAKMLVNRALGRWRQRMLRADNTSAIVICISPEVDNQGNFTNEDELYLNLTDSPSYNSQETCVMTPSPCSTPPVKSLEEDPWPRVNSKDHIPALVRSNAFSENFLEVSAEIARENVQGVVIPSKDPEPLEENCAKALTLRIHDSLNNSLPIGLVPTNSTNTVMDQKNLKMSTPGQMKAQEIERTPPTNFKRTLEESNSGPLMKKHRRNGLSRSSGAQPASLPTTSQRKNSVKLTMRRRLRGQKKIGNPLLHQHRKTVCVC
Chain of Calcium and integrin-binding protein 1 (Homo sapiens) (Q99828 whole entry, looked up): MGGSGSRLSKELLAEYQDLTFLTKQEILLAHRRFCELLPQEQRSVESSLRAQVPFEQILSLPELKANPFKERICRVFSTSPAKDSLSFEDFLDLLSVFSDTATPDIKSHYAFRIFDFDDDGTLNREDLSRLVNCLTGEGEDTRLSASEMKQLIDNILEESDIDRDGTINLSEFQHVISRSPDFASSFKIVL
Chain of Single-stranded DNA cytosine deaminase (Homo sapiens) (Q9GZX7 whole entry, looked up): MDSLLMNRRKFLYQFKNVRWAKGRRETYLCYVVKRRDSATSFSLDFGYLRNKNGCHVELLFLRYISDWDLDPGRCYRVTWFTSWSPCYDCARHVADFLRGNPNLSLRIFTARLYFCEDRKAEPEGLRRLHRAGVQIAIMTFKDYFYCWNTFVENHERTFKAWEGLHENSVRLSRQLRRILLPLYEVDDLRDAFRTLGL

Oc1c(Cl)cc(Cl)c(Cl)c1Cc1c(O)c(Cl)cc(Cl)c1Cl
Potency [1]: 8.91 µM (active)

NCCNC(=O)c1ccc(Cl)cn1
Potency [1]: inactive | outcome [2]: inactive

Cc1cn([C@H]2C[C@H](F)[C@@H](CO)O2)c(=O)[nH]c1=O
Potency [1]: inactive | outcome [2]: inactive | outcome [3]: inactive

CCOc1ccc(NC(C)=O)cc1
Potency [1]: inactive | outcome [2]: inactive | outcome [3]: inactive

CCCCC(CC)CN1CN(CC(CC)CCCC)CC(C)(N)C1 (stereo not given)
Potency [1]: inactive | outcome [2]: inactive | outcome [3]: inactive

O=c1[nH]c(=O)n([C@H]2C[C@H](O)[C@@H](CO)O2)cc1F
Potency [1]: inactive | outcome [2]: inactive

NS(=O)(=O)c1ccc(Cl)c(S(N)(=O)=O)c1
Potency [1]: inactive | outcome [2]: inactive | outcome [3]: inactive

OCc1ccccn1
Potency [1]: inactive | outcome [2]: inactive | outcome [3]: inactive

C[C@H]1[C@H]2CC[C@H]3[C@@H]4CC=C5C[C@@H](N(C)C)CC[C@]5(C)[C@H]4CC[C@]23CN1C
Potency [1]: inactive | outcome [2]: inactive | outcome [3]: inactive

Cc1cc2c(OCC(CNC(C)(C)C)OC(=O)c3ccccc3)cccc2[nH]1 (stereo not given)
Potency [1]: inactive | outcome [2]: inactive | outcome [3]: inactive

OC1C(O)C(O)C(O)C(O)C1O (stereo not given)
Potency [1]: inactive | outcome [2]: inactive | outcome [3]: inactive

OC[C@H]1O[C@@H]2O[C@H]3[C@H](O)[C@@H](O)[C@@H](O[C@H]4[C@H](O)[C@@H](O)[C@@H](O[C@H]5[C@H](O)[C@@H](O)[C@@H](O[C@H]6[C@H](O)[C@@H](O)[C@@H](O[C@H]7[C@H](O)[C@@H](O)[C@@H](O[C@H]8[C@H](O)[C@@H](O)[C@@H](O[C@H]1[C@H](O)[C@H]2O)O[C@@H]8CO)O[C@@H]7CO)O[C@@H]6CO)O[C@@H]5CO)O[C@@H]4CO)O[C@@H]3CO
Potency [1]: inactive | outcome [2]: inactive | outcome [3]: inactive

CC(=O)Oc1ccc(C)cc1
Potency [1]: inactive | outcome [2]: inactive

CCOC(=O)C(C#N)=C(c1ccccc1)c1ccccc1
Potency [1]: inactive | outcome [2]: inactive

COc1ccc(C(=O)c2ccccc2O)c(O)c1
Potency [1]: inactive | outcome [2]: inactive | outcome [3]: inactive

C#C[C@]1(O)CC[C@H]2[C@@H]3CCC4=Cc5oncc5C[C@]4(C)[C@H]3CC[C@@]21C
Potency [1]: inactive | outcome [2]: inactive | outcome [3]: inactive

FC(F)(F)C(F)(F)C(F)(F)C(F)(F)C(F)(F)C(F)(F)C(F)(F)C(F)(F)Br
Potency [1]: inactive | outcome [2]: inactive | outcome [3]: inactive

CNCCc1ccccn1
Potency [1]: inactive | outcome [2]: inactive

CC(C)Cn1cnc2c1c(=O)n(C)c(=O)n2C
Potency [1]: inactive | outcome [2]: inactive | outcome [3]: inactive

CC(C)(C)NC[C@H](O)COc1nsnc1N1CCOCC1
Potency [1]: inactive | outcome [2]: inactive | outcome [4]: inactive | outcome [5]: inactive | outcome [3]: inactive | outcome [6]: inactive | Potency [7]: inactive

O=C(Nc1cccc(C2=NCCN2)c1)Nc1cccc(C2=NCCN2)c1
Potency [1]: inactive | outcome [2]: inactive | outcome [3]: inactive

CCCCCCCCCCCCCCCC(=O)O
Potency [1]: inactive | outcome [2]: inactive | outcome [3]: inactive

O=C(CCN1CCN2CCCC2C1)N1c2ccccc2Sc2ccc(Cl)cc21 (stereo not given)
Potency [1]: inactive | outcome [2]: inactive | outcome [3]: inactive

CCc1cc(Cl)c(OC)c(C(=O)NC[C@@H]2CCCN2CC)c1O
Potency [1]: inactive | outcome [2]: inactive | outcome [3]: inactive

OC(C#CCN1CCCC1)(c1ccccc1)c1ccccc1
Potency [1]: inactive | outcome [2]: inactive | outcome [3]: inactive

Nc1ccc(C(=O)NCC(=O)O)cc1
Potency [1]: inactive | outcome [2]: inactive | outcome [3]: inactive

CCN(CC)CCNc1ccc(CO)c2sc3ccccc3c(=O)c12
Potency [1]: inactive | outcome [2]: inactive

C#C[C@]1(O)CC[C@H]2[C@@H]3CCc4cc(OC)ccc4[C@H]3CC[C@@]21C
Potency [1]: inactive | outcome [2]: inactive

C=C[C@H]1CN2CC[C@H]1C[C@H]2[C@H](O)c1ccnc2ccc(OC)cc12
Potency [1]: inactive | outcome [2]: inactive | outcome [3]: inactive

CCCCN=C(N)N=C(N)N
Potency [1]: inactive | outcome [2]: inactive | outcome [3]: inactive

C[N+]1(CC2COC(c3ccccc3)(C3CCCCC3)O2)CCCCC1 (stereo not given)
Potency [1]: inactive | outcome [2]: inactive | outcome [3]: inactive

CC(=O)O[C@]1(C(C)=O)CC[C@H]2[C@@H]3C=C(C)C4=CC(=O)CC[C@]4(C)[C@H]3CC[C@@]21C
Potency [1]: inactive | outcome [2]: inactive | outcome [3]: inactive

CN1CCN(CCC(=O)N2c3ccccc3Sc3ccc(C(F)(F)F)cc32)CC1
Potency [1]: inactive | outcome [2]: inactive

O=C1[C@H](CC[C@H](O)c2ccc(F)cc2)[C@@H](c2ccc(O)cc2)N1c1ccc(F)cc1
Potency [1]: inactive | outcome [2]: inactive

CCc1nn(CCCN2CCN(c3cccc(Cl)c3)CC2)c(=O)n1CCOc1ccccc1
Potency [1]: inactive | outcome [2]: inactive | outcome [3]: inactive

N#C/C(=C1\SCC(c2ccccc2Cl)S1)n1ccnc1 (stereo not given)
Potency [1]: inactive | outcome [2]: inactive | outcome [3]: inactive

CCN(CC)CCNC(=O)COc1ccc(OC)cc1
Potency [1]: inactive | outcome [2]: inactive | outcome [3]: inactive | Potency [7]: inactive

CCN(CC)CCOc1ccccc1C(=O)CCc1ccccc1
Potency [1]: inactive | outcome [2]: inactive | outcome [3]: inactive | Potency [7]: inactive

CNCCCCOc1ccccc1Cc1ccccc1
Potency [1]: inactive | outcome [2]: inactive | outcome [3]: inactive

CCCCc1cc2ccccc2c(OCCN(C)C)n1
Potency [1]: inactive | outcome [2]: inactive | outcome [3]: inactive | Potency [7]: inactive

Cc1cccc(C)c1NC(=O)CN1CCCCCC1
Potency [1]: inactive | outcome [2]: inactive | outcome [3]: inactive

CCOc1ccccc1OCCN[C@H](C)Cc1ccc(OC)c(S(N)(=O)=O)c1
Potency [1]: inactive | outcome [2]: inactive | outcome [3]: inactive

CCCCCCCC/C=C\CCCCCCCCN
Potency [1]: inactive | outcome [2]: inactive | outcome [3]: inactive | Potency [7]: inactive

O=C(N/N=C/c1ccc([N+](=O)[O-])o1)c1ccc(O)cc1
Potency [1]: inactive | outcome [2]: inactive | outcome [3]: inactive

CC(=O)Nc1ccc(OCC(O)CNC(C)C)cc1 (stereo not given)
Potency [1]: inactive | outcome [2]: inactive | outcome [3]: inactive

O[C@@H](c1cc(C(F)(F)F)nc2c(C(F)(F)F)cccc12)[C@H]1CCCCN1
Potency [1]: inactive | outcome [2]: inactive | outcome [3]: inactive
